Reference: the supplement of paper PMC10849652
The full data set covers some 7,900 targets. This sample favours those with a hit. About 0.6% of all pairs of compound and target were hits.

What was measured:
Assay in all cases: log2 fold change, soluble protein after heating vs DMSO (PISA); higher = thermal stabilisation; K562 cells, 10 uM, 30 min; active = over 0.2 and 3.5 SD of the protein, either way, in both replicates (recomputed)
erlotinib = compound: C#Cc1cccc(Nc2ncnc3cc(OCCOC)c(OCCOC)cc23)c1 [erlotinib]
Summary of the method: (§1)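 K562 cells (2×10^6 cells/mL) were treated with 10 μM compound for 30 min, and aliquots were heated for 3 min over 48°C-58°C. Pooled aliquots were extracted in PBS with 0.5% NP-40 at 4°C, and the supernatant after 21,000xg for 90 min was measured by TMTpro 16plex LC-MS/MS with channel sums equalised. Reported thermal stability, relative to control samples and from duplicates, is a log2 fold change.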

[1] = compound: C/C(=N\NC(=O)C1=CC(=CC=C1)S(=O)(=O)N2CCOCC2)/C3=C(C=CC(=C3)Cl)O
Summary of the method: as §1

[2] = compound: C1=CC(=C(C=C1Cl)C2=NC3=NC=CN=C3C(=N2)NC4=CC=NC=C4)F
Summary of the method: as §1

[3] = compound: C1=CC(=CC=C1C2=NC3=C(N2)C=C(C=C3)C(=O)N)OC4=CC=C(C=C4)Cl
Summary of the method: as §1

[4] = compound: C1=CC2=C(C=CC(=C2)/C=C\3/C(=O)NC(=NCC4=CC=CS4)S3)N=C1
Summary of the method: as §1

[5] = compound: C1=CC2=NC=CN=C2C=C1/C=C/3\C(=O)NC(=O)S3
Summary of the method: as §1

[6] = compound: C1=CC=C(C=C1)C2=NC(=C(N2)C3=CC=NC=C3)C4=CC(=C(C=C4)Cl)O
Summary of the method: as §1

[7] = compound: C1=CC=C2C(=C1)C3=NNC4=CC=CC(=C43)C2=O
Summary of the method: as §1

[8] = compound: C1CCN(C1)C(=O)NC2=CC=CC(=C2)NC3=NC=C(C(=N3)NCCC4=CN=CN4)Br
Summary of the method: as §1

[9] = compound: C1CN(CCC1(CC2=CC=C(C=C2)Cl)N)C3=NC=NC4=C3C=CN4
Summary of the method: as §1

IRAK-1-4 Inhibitor I = compound: C1COCCN1CCN2C3=CC=CC=C3N=C2NC(=O)C4=CC(=CC=C4)[N+](=O)[O-] [IRAK-1-4 Inhibitor I]
Summary of the method: as §1

ibrutinib = compound: C=CC(=O)N1CCC[C@@H](n2nc(-c3ccc(Oc4ccccc4)cc3)c3c(N)ncnc32)C1 [ibrutinib]
Summary of the method: as §1

[10] = compound: CC(=O)c1cnc2ccc(-c3cc(Cl)c(O)c(Cl)c3)nc2c1N[C@H]1CC[C@H](CN(C)C)CC1
Summary of the method: as §1

ralimetinib = compound: CC(C)(C)Cn1c(N)nc2ccc(-c3[nH]c(C(C)(C)C)nc3-c3ccc(F)cc3)nc21 [ralimetinib]
Summary of the method: as §1

[11] = compound: CC(C)(O)CC(=O)NCCn1ccc2ncnc(Nc3ccc(Oc4cccc(C(F)(F)F)c4)c(Cl)c3)c21
Summary of the method: as §1

[12] = compound: CC(C)C1=C2N=C(C=C(N2N=C1)NCC3=CC=CC=C3)NCCCCCCN
Summary of the method: as §1

[13] = compound: CC(C)C[C@@H](C=O)NC(=O)[C@H](CC(C)C)NC(=O)[C@H](CC(C)C)NC(=O)OCc1ccccc1
Summary of the method: as §1

pinometostat = compound: CC(C)N(C[C@H]1O[C@@H](n2cnc3c(N)ncnc32)[C@H](O)[C@@H]1O)[C@H]1C[C@@H](CCc2nc3cc(C(C)(C)C)ccc3[nH]2)C1 [pinometostat]
Summary of the method: as §1

[14] = compound: CC1=C(C(CC(=O)N1)C2=CC=C(C=C2)C(F)(F)F)C(=O)NC3=C(C=C4C(=C3)C=NN4)F
Summary of the method: as §1

[15] = compound: CC1=C(C2=C(C=C1)C(=O)C3=CC=CC=C3N2CCCN)C
Summary of the method: as §1

Sequence of UniProt Q6V1X1 (Q6V1X1 whole entry, looked up): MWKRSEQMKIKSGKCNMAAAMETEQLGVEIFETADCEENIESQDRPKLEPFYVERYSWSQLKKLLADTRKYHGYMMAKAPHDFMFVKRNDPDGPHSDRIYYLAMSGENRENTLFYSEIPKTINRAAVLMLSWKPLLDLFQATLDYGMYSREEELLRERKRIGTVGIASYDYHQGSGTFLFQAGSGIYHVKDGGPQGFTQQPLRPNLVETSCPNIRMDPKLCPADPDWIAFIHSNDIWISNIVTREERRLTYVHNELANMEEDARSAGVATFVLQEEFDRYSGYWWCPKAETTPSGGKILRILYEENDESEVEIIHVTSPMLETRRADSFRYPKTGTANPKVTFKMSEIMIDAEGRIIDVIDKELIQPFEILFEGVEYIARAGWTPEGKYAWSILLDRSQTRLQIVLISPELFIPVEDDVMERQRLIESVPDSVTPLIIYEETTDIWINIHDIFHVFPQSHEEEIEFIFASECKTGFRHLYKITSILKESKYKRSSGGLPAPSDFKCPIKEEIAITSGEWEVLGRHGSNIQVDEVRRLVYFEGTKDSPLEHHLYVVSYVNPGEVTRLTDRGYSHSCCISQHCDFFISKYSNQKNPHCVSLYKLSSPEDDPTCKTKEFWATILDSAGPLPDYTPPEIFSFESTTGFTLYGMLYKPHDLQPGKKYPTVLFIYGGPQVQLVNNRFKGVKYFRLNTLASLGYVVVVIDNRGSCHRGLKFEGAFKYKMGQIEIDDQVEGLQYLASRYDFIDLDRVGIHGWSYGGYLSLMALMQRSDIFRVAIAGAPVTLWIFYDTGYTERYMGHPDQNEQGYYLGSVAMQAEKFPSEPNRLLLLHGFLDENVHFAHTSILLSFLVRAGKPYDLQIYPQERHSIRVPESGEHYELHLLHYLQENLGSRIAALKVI
Sequence of UniProt Q14203 (Q14203 whole entry, looked up): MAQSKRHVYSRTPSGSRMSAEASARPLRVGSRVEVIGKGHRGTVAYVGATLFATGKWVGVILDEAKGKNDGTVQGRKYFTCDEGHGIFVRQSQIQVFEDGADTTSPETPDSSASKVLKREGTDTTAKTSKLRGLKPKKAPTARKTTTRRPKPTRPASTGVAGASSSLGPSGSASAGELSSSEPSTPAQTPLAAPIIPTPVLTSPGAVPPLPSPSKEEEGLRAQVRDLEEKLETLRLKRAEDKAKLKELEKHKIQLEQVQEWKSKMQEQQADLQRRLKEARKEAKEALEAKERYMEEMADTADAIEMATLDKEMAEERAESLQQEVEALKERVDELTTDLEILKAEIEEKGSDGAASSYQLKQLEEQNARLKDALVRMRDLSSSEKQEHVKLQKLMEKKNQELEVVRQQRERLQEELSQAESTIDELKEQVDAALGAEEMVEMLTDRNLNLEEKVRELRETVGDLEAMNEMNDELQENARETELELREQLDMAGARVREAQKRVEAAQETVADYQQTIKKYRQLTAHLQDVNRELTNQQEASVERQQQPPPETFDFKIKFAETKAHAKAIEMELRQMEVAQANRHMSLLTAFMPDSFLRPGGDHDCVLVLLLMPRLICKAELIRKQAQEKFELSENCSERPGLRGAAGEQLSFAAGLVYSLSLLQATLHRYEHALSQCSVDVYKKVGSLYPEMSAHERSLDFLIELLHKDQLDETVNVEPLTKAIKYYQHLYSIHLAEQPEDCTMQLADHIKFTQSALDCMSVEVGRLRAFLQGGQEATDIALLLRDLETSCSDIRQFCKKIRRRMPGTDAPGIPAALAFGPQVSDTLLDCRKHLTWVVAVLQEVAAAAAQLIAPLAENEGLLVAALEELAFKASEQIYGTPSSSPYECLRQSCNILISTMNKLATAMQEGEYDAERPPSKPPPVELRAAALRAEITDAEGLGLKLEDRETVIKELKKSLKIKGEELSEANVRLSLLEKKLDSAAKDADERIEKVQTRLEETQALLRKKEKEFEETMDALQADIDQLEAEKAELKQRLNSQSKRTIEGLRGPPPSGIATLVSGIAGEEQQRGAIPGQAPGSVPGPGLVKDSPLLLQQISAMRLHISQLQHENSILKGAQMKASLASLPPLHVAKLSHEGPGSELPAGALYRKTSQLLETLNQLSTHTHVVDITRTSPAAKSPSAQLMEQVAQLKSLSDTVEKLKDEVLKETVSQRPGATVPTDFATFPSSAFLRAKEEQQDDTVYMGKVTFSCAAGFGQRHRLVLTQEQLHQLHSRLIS
Sequence of UniProt Q14118 (Q14118 whole entry, looked up): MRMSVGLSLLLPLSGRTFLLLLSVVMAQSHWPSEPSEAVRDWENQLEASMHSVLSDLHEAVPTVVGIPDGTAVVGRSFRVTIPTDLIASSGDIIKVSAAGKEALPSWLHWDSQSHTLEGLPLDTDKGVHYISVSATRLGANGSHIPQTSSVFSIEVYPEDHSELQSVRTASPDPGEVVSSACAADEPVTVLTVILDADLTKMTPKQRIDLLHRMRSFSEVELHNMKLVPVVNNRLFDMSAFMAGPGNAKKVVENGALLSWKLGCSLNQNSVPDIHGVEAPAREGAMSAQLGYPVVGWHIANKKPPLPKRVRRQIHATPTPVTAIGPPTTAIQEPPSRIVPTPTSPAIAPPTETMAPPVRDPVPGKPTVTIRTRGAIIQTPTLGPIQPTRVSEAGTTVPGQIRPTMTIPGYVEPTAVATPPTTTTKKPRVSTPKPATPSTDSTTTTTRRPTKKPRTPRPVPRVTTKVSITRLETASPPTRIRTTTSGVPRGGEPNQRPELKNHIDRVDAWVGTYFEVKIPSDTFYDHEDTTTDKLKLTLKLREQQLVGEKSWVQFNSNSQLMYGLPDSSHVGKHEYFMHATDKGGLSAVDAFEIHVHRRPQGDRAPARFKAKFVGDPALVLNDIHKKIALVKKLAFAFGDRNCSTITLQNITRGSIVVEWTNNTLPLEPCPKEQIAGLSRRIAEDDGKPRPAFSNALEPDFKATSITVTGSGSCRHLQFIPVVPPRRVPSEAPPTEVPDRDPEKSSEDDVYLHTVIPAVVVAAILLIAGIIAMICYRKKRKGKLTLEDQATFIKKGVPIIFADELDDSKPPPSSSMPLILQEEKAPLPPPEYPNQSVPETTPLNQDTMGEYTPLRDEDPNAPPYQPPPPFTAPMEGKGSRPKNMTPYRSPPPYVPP
Sequence of UniProt Q96LJ7 (Q96LJ7 whole entry, looked up): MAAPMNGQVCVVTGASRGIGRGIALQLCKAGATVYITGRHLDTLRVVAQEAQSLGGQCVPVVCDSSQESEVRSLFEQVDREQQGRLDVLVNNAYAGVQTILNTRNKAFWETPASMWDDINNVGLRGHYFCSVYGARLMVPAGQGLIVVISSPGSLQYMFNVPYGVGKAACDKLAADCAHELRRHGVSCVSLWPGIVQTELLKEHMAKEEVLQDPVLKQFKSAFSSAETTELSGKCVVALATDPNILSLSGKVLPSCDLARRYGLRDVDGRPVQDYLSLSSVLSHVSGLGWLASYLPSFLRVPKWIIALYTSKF
Sequence of UniProt P29692 (P29692 whole entry, looked up): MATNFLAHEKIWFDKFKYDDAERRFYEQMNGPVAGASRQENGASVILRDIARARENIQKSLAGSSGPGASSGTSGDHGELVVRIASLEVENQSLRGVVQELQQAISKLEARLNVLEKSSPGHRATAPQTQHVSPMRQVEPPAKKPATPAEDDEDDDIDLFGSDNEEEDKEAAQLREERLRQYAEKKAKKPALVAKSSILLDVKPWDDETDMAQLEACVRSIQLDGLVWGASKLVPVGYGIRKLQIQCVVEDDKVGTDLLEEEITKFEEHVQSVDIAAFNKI
Sequence of UniProt Q15392 (Q15392 whole entry, looked up): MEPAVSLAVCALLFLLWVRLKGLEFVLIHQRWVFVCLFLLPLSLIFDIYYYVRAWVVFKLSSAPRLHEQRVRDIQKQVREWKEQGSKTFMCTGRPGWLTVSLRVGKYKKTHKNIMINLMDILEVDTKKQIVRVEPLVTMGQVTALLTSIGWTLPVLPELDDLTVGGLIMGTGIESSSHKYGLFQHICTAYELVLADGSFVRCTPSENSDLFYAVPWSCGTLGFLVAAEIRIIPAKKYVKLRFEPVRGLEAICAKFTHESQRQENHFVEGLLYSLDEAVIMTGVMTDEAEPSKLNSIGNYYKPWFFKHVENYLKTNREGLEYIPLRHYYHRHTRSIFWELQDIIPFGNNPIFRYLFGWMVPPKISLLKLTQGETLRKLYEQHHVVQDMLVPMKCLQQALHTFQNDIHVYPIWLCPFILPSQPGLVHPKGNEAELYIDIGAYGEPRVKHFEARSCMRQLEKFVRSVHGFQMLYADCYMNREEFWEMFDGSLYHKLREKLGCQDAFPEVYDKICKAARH
Sequence of UniProt P23919 (P23919 whole entry, looked up): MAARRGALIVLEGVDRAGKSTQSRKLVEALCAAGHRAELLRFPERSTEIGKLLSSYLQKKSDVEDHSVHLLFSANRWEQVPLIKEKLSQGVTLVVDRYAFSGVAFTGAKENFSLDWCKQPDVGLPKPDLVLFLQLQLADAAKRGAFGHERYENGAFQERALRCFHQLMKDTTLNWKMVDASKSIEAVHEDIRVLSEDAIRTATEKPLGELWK
Sequence of UniProt Q8N128 (Q8N128 whole entry, looked up): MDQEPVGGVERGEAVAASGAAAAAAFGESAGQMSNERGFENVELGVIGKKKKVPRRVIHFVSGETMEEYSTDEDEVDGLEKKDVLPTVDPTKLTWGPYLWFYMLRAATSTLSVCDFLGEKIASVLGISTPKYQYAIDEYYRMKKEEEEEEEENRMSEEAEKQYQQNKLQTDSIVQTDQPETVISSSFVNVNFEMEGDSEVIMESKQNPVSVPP
Sequence of UniProt P49366 (P49366 whole entry, looked up): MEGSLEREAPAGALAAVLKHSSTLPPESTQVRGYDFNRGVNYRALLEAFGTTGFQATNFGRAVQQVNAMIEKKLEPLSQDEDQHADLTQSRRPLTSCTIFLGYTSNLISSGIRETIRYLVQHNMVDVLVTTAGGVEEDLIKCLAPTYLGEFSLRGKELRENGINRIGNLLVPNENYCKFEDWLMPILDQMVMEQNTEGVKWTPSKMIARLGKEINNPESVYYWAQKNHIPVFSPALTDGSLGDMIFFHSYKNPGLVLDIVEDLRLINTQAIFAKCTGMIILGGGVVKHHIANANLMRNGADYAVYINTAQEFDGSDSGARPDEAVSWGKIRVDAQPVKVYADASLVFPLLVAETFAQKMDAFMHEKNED

Row | Target | log2 fold change (erlotinib) | log2 fold change [1] | log2 fold change [2] | log2 fold change [3] | log2 fold change [4] | log2 fold change [5] | log2 fold change [6] | log2 fold change [7] | log2 fold change [8] | log2 fold change [9] | log2 fold change (IRAK-1-4 Inhibitor I) | log2 fold change (ibrutinib) | log2 fold change [10] | log2 fold change (ralimetinib) | log2 fold change [11] | log2 fold change [12] | log2 fold change [13] | log2 fold change (pinometostat) | log2 fold change [14] | log2 fold change [15]
1 | EEF1D isoform 2 (UniProt P29692) | 0 (inactive) | 0.031 (inactive) | 0.016 (inactive) | -0.028 (inactive) | 0.025 (inactive) | 0.02 (inactive) | -0.03 (inactive) | 0.021 (inactive) | 0.048 (inactive) | -0.055 (inactive) | -0.038 (inactive) | -0.039 (inactive) | 0.012 (inactive) | 0.026 (inactive) | -0.006 (inactive) | -0.051 (inactive) | 0.029 (inactive) | 0.065 (inactive) | 0.002 (inactive) | 0.039 (inactive)
2 | DMXL1 (UniProt Q9Y485) | 0.059 (inactive) | 0.071 (inactive) | -0.006 (inactive) | 0.006 (inactive) | 0.068 (inactive) | -0.001 (inactive) | 0.024 (inactive) | -0.02 (inactive) | 0.019 (inactive) | 0.034 (inactive) | -0.005 (inactive) | 0.002 (inactive) | -0.035 (inactive) | 0.028 (inactive) | -0.085 (inactive) | -0.231 (inactive) | 0.019 (inactive) | 0.042 (inactive) | -0.005 (inactive) | 0.069 (inactive)
3 | DPP8 (UniProt Q6V1X1) | 0.093 (inactive) | 0.088 (inactive) | 0.067 (inactive) | 0 (inactive) | 0.134 (inactive) | 0.018 (inactive) | -0.067 (inactive) | -0.011 (inactive) | -0.003 (inactive) | 0.008 (inactive) | 0.002 (inactive) | -0.001 (inactive) | -0.035 (inactive) | -0.046 (inactive) | -0.005 (inactive) | 0.059 (inactive) | 0.015 (inactive) | -0.018 (inactive) | 0.004 (inactive) | 0.12 (inactive)
4 | DHPS (UniProt P49366) | 0 (inactive) | -0.01 (inactive) | 0.088 (inactive) | -0.002 (inactive) | -0.034 (inactive) | 0.033 (inactive) | 0.024 (inactive) | -0.004 (inactive) | -0.007 (inactive) | 0.021 (inactive) | 0.011 (inactive) | -0.004 (inactive) | 0.02 (inactive) | -0.04 (inactive) | -0.043 (inactive) | 0.047 (inactive) | -0.012 (inactive) | -0.095 (inactive) | 0.008 (inactive) | -0.027 (inactive)
5 | CUX1 isoform 2 (UniProt Q13948) | -0.025 (inactive) | 0.017 (inactive) | 0.012 (inactive) | 0.036 (inactive) | 0.014 (inactive) | -0.031 (inactive) | -0.043 (inactive) | 0.009 (inactive) | -0.009 (inactive) | -0.031 (inactive) | 0.042 (inactive) | 0.017 (inactive) | -0.032 (inactive) | 0.036 (inactive) | -0.101 (inactive) | 0.045 (inactive) | 0.042 (inactive) | 0.055 (inactive) | 0.013 (inactive) | 0.049 (inactive)
6 | DHCR24 (UniProt Q15392) | 0.393 (inactive) | 0.068 (inactive) | -0.151 (inactive) | 0.092 (inactive) | 0.081 (inactive) | -0.024 (inactive) | 0.03 (inactive) | -0.009 (inactive) | -0.066 (inactive) | -0.074 (inactive) | -0.036 (inactive) | 0.02 (inactive) | 0.157 (inactive) | 0.04 (inactive) | 0.041 (inactive) | 1.14 (active) | 0.022 (inactive) | 0.05 (inactive) | -0.104 (inactive) | 0.212 (inactive)
7 | EEF1G isoform 2 (UniProt P26641) | -0.051 (inactive) | 0.062 (inactive) | -0.009 (inactive) | -0.016 (inactive) | -0.036 (inactive) | -0.021 (inactive) | 0.083 (inactive) | 0.012 (inactive) | 0.001 (inactive) | -0.031 (inactive) | -0.02 (inactive) | -0.083 (inactive) | 0.044 (inactive) | 0.059 (inactive) | 0.006 (inactive) | -0.067 (inactive) | -0.024 (inactive) | 0.042 (inactive) | -0.015 (inactive) | 0.017 (inactive)
8 | DHRS1 (UniProt Q96LJ7) | -0.045 (inactive) | 0.995 (active) | -0.02 (inactive) | -0.105 (inactive) | 0.353 (inactive) | -0.034 (inactive) | 0.813 (active) | -0.163 (inactive) | -0.163 (inactive) | -0.021 (inactive) | 0.037 (inactive) | 0.105 (inactive) | 0.045 (inactive) | 0.014 (inactive) | 0 (inactive) | 0.614 (inactive) | 0.21 (inactive) | -0.087 (inactive) | 0.003 (inactive) | 0.071 (inactive)
9 | EHD2 (UniProt Q9NZN4) | -0.044 (inactive) | 0.025 (inactive) | 0.013 (inactive) | -0.077 (inactive) | 0.007 (inactive) | -0.01 (inactive) | -0.003 (inactive) | 0.01 (inactive) | -0.008 (inactive) | 0.041 (inactive) | 0.009 (inactive) | 0.008 (inactive) | -0.038 (inactive) | 0.003 (inactive) | -0.033 (inactive) | 0.002 (inactive) | 0.036 (inactive) | -0.044 (inactive) | 0.003 (inactive) | 0.001 (inactive)
10 | DCTN1 isoform 4 (UniProt Q14203) | 0.04 (inactive) | 0.031 (inactive) | -0.053 (inactive) | -0.033 (inactive) | 0.037 (inactive) | -0.009 (inactive) | -0.023 (inactive) | 0.05 (inactive) | 0.046 (inactive) | -0.072 (inactive) | -0.101 (inactive) | -0.02 (inactive) | -0.001 (inactive) | 0.114 (inactive) | -0.086 (inactive) | -0.303 (active) | 0.07 (inactive) | 0.138 (inactive) | -0.002 (inactive) | 0.019 (inactive)
11 | DAG1 (UniProt Q14118) | 0.055 (inactive) | 0.067 (inactive) | -0.043 (inactive) | 0 (inactive) | -0.038 (inactive) | -0.037 (inactive) | -0.154 (inactive) | -0.06 (inactive) | -0.009 (inactive) | 0.035 (inactive) | -0.019 (inactive) | -0.024 (inactive) | -0.029 (inactive) | -0.076 (inactive) | 0.003 (inactive) | 0.169 (inactive) | 0.008 (inactive) | 0.04 (inactive) | -0.008 (inactive) | 0.067 (inactive)
12 | FAM177A1 isoform 2 (UniProt Q8N128) | 0.048 (inactive) | 0.042 (inactive) | 0.038 (inactive) | 0.023 (inactive) | 0.036 (inactive) | 0.02 (inactive) | 0.024 (inactive) | -0.037 (inactive) | 0.109 (inactive) | 0.044 (inactive) | 0.042 (inactive) | 0.038 (inactive) | 0.033 (inactive) | 0 (inactive) | -0.242 (inactive) | -0.245 (inactive) | 0.029 (inactive) | 0.081 (inactive) | 0.062 (inactive) | -0.019 (inactive)
13 | DOCK8 (UniProt Q8NF50) | 0.259 (inactive) | 0.001 (inactive) | 0.182 (inactive) | 0.04 (inactive) | -0.092 (inactive) | -0.021 (inactive) | -0.046 (inactive) | 0.059 (inactive) | -0.076 (inactive) | -0.071 (inactive) | 0.047 (inactive) | 0.015 (inactive) | 0.029 (inactive) | 0.105 (inactive) | -0.198 (inactive) | 0.152 (inactive) | 0.274 (inactive) | 0.059 (inactive) | 0.064 (inactive) | -0.121 (inactive)
14 | DTYMK (UniProt P23919) | -0.007 (inactive) | 0.025 (inactive) | 0.013 (inactive) | 0.04 (inactive) | -0.027 (inactive) | 0.044 (inactive) | -0.017 (inactive) | 0.095 (inactive) | 0.015 (inactive) | 0.016 (inactive) | 0.076 (inactive) | -0.003 (inactive) | -0.02 (inactive) | -0.056 (inactive) | -0.178 (inactive) | -0.029 (inactive) | -0.013 (inactive) | 0.039 (inactive) | -0.01 (inactive) | 0.084 (inactive)
15 | ESYT1 isoform 2 (UniProt Q9BSJ8) | 0.039 (inactive) | 0.081 (inactive) | -0.016 (inactive) | -0.05 (inactive) | 0.035 (inactive) | -0.069 (inactive) | -0.042 (inactive) | 0.043 (inactive) | -0.11 (inactive) | -0.092 (inactive) | -0.126 (inactive) | -0.046 (inactive) | -0.048 (inactive) | 0 (inactive) | -0.075 (inactive) | -0.321 (active) | 0.053 (inactive) | 0.152 (inactive) | -0.018 (inactive) | 0.031 (inactive)
